Experiment [1] in a line: Cell Viability - HepG2 (AID 433; calls by dose curve;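 note: potency is the fitted concentration of half-maximal effect; potency for ATP loss meaning cytotoxicity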). To be noted: qHTS. Put shortly:
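Cytotoxicity is scored as loss of intracellular ATP in HepG2 cells exposed to compounds for 40 h. Concentration-response curves, normalized to DMSO and 100 uM tamoxifen, give AC50 values.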
In general terms: Quantitative high-throughput screening tests each substance at several concentrations.

Experiment [2] in a line: Cell Viability - N2a (AID 540).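 Note: plate controls were DMSO alone for no effect and tamoxifen control for full effect; nearly all actives have a fitted effect of over 45% in size.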 To be noted: N2a mouse neuroblastoma cell viability; activity change, negative = cytotoxicity: at 92.2 µM (top of the series). In outline:
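CellTiter-Glo ATP luminescence, read 20 min after reagent at room temperature, reported viability following 40 h compound treatment at 37 °C. N2a mouse neuroblastoma cells seeded 1500/well; Hill equation gave AC50.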

Experiment [3] in a line: Cellular Toxicity (caspase-3) BJ (AID 658).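 Note: 0% = DMSO basal and 100% = 10 µM staurosporine.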 To be noted: BJ fibroblasts, luminescence, normalized: DMSO 0%, staurosporine 100%; series mostly up to 91.7 µM. Put shortly:
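Plated BJ cells (1000/well) rested 5 hr, received compound for 16 hr at 37 °C, then Caspase-Glo 3/7 reagent for 1 hr at room temperature before luminescence reading.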

Experiment [4] can be described thus: MultiTox-Fluor Cytotoxicity Assay - LYMP1-002 - Live Cells (AID 955). Note: % is set by controls: 0 for no effect and ±100 for the full control effect. To be noted: LYMP1-002 lymphoblastoid live-cell protease fluorescence viability; series mostly up to 46.1 µM. In outline:
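After 16 h compound exposure at 37 C, live LYMP1-002 lymphoblastoid cells (2500/well) were quantified by cleavage of cell-permeant GF-AFC substrate, read at 405/510 nm after 60 min. Concentration-response fitted with Hill equation for AC50.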

Experiment [5] in a line: Cell Viability - LYMP2-023 (AID 975).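 For activity change, negative = cytotoxicity: cellular ATP measured by luciferase luminescence as viability proxy; plate controls were DMSO only for no effect and 92 µM tetraoctylammonium bromide control for full effect.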 Note: nearly all actives have a fitted effect of over 55% in size. Note: potency is the fitted concentration of half-maximal effect. The conditions noted are these: LYMP2-023 lymphoblastoid cell viability; series mostly up to 92.2 µM. In outline: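 Intracellular ATP, read by CellTiter-Glo luminescence, reports viability after 24 hr compound exposure at 37 C. 2500 lymphoblastoid cells/well (LYMP2-023) seeded 5 hr beforehand; Hill fits give AC50; positive control tetraoctylammonium bromide.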

Experiment [6] can be described thus: Cell Viability - LYMP2-012 (AID 982).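 For activity change, negative = cytotoxicity: 0% = DMSO only and full loss = 92 µM tetraoctylammonium bromide.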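 Note: cellular ATP by luciferase luminescence where a drop means cytotoxicity; cells exposed to compound for one day before reading; nearly all actives have a fitted effect of over 55% in size.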 Note: potency is the fitted concentration of half-maximal effect. To be noted: LYMP2-012 lymphoblastoid cell viability qHTS; series mostly up to 92.2 µM.
Experiment [7] in a line: Cell Viability - LYMP2-016 (AID 984). For activity change, negative = cytotoxicity: % is set by controls: 0 for no effect and ±100 for the full control effect. Note: nearly all actives have a fitted effect of over 55% in size. Note: potency is the fitted concentration of half-maximal effect. To be noted: LYMP2-016 lymphoblastoid cell viability, qHTS; series mostly up to 92.2 µM. In outline:
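Acute toxicity in a Coriell human lymphoblastoid line is scored as loss of intracellular ATP over 24 h of treatment in complete medium. CellTiter-Glo signal is fitted across concentrations with the Hill equation to give AC50.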

A short description of experiment [8]: Cell Viability - LYMP2-020 (AID 986). Note: nearly all actives have a fitted effect of over 55% in size. Note: potency is the fitted concentration of half-maximal effect. To be noted: series mostly up to 92.2 µM. In outline:
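Cytotoxicity in qHTS format: luminescent ATP readout from CellTiter-Glo after 24 h compound exposure at 37 C in complete medium. LYMP2-020 lymphoblastoid cells were seeded at 2500/well; concentration-response data fitted to the Hill equation for AC50.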

Experiment [9] is described as follows: Cell Viability - LYMP2-022 (AID 987). Note: nearly all actives have a fitted effect of over 55% in size. Note: potency is the fitted concentration of half-maximal effect. To be noted: LYMP2-022 lymphoblastoid cell viability; series mostly up to 92.2 µM. Put shortly: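 Cytotoxicity read as decreased cellular ATP (CellTiter-Glo luminescence, 30 min room temperature) after 24 hours compound exposure of 2500 lymphoblastoid LYMP2-022 cells/well at 37 C. Concentration-response data fitted with standard Hill equation for AC50.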

The target of experiment [10] is Vitamin D3 receptor (Homo sapiens) (UniProt P11473). The experiment in a line: qHTS assay for small molecule agonists of vitamin D receptor signaling (AID 588543; calls by dose curve;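 note: 0% = DMSO basal and 100% = reference agonist control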). The conditions noted are these: HEK293T VDR-UAS-bla, beta-lactamase ratio, 16 h; series mostly up to 76.8 µM. Put shortly:
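qHTS in agonist mode: compound titrations stimulate a VDR-driven β-lactamase reporter in HEK293T cells over 16 h at 37 °C. Response normalized to 50 nM 1α,25-dihydroxyvitamin D3 = 100%, DMSO = 0%; Hill fitting gives EC50 and maximal response.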

Experiment [11] addresses Retinoic acid receptor RXR-alpha (Homo sapiens) (UniProt P19793). The experiment in a line: qHTS assay for small molecule antagonists of retinoid X receptor alpha signaling (AID 588546; active = well fitted inhibition curve with a large enough effect in the signal ratio, with a control signal flat, not every such curve was filed as active; the % refers to the signal ratio;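 note: cells stimulated with 9-cis-retinoic acid as agonist; % is set by controls: 0 for no effect and ±100 for the full control effect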). To be noted: HEK293T RXRa-UAS-bla, beta-lactamase ratio, antagonist mode. Put shortly:
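Beta-lactamase reporter inhibition, read as CCF4 fluorescence ratio (ex 405, em 460/530 nm) after 2 h at RT. HEK293T UAS-bla cells, 2500/well, were stimulated with 9-cis-RA at 500 or 100 nM final alongside test compound for 18 h at 37 C.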

For experiment [12], the target named is Voltage-gated inwardly rectifying potassium channel KCNH2 (Homo sapiens) (UniProt Q12809). Briefly: qHTS Assay for Small Molecule Inhibitors of the Human hERG Channel Activity (AID 588834).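 Note: U2OS cells transduced with hERG by BacMam; top concentration of the series differs between compounds; % is set by controls: 0 for no effect and ±100 for the full control effect; lower thallium flux fluorescence means stronger hERG block; nearly all actives have a fitted effect of over 50% in size.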 The conditions noted are these: U2OS BacMam hERG, FluxOR thallium flux fluorescence; series mostly up to 92.2 µM. Put shortly:
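Cells were infected with hERG-BacMam virus for 4 hrs at room temperature, grown overnight, then seeded at 2000/well. After dye loading and roughly 10 min compound treatment, thallium influx was triggered and fluorescence recorded.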

Experiment [13] in a line: qHTS assay for small molecule activators of the p53 signaling pathway (AID 651743; active = well fitted activation curve with a large enough effect in the signal ratio, not every such curve was filed as active; the % refers to the signal ratio; note: % of control where 0% means no effect). The conditions noted are these: HCT-116 p53RE-bla, beta-lactamase FRET ratio, 16 h; activation: stronger effect = higher value. In outline:
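Agonist-mode quantitative HTS in HCT-116 cells carrying a p53-response-element beta-lactamase reporter; 16 h compound treatment at 37 C, then FRET substrate loading for 2 h at room temperature and fluorescence read.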

The nature of experiment [14]: qHTS assay for cell viability of HEK293 cells (AID 743288). Note: % is set by controls: 0 for no effect and ±100 for the full control effect; nearly all actives have a fitted effect of over 50% in size. The conditions noted are these: ATP luminescence (CellTiter-Glo), 18 h, stronger effect = lower value. In outline:
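Quantitative high-throughput screen: compounds were pinned onto parental HEK293 cells (2,000 per well) after a minimum 5 h settling at 37 C, incubated 18 h at 37 C, and intracellular ATP measured by luciferase luminescence.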

A short description of experiment [15]: Cellular Toxicity (caspase-3) Jurkat (AID 655).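 Note: cells exposed to compound for 16 h at 37 °C before reading.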 The conditions noted are these: Jurkat caspase-3 activation, luminescence; caspase-3 activation: at 92.2 µM (top of the series), DMSO = 0%, tamoxifen = 100%. In outline:
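Caspase 3/7 activation is scored as increased luminescence in Jurkat cells cultured with compound for 16 hours in complete medium. AC50 values come from Hill fits of qHTS concentration-response data normalized to DMSO and 100 uM tamoxifen controls.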

A short description of experiment [16]: Cell Viability - LYMP2-004 (AID 966).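 Note: plate controls were DMSO only for no effect and tetraoctylammonium bromide control for full effect; nearly all actives have a fitted effect of over 65% in size.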 To be noted: LYMP2-004 lymphoblastoid cell viability, qHTS; series mostly up to 92.2 µM. Put shortly:
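AC50 values come from Hill modelling of concentration-dependent loss of intracellular ATP, measured by CellTiter-Glo luminescence. Human LYMP2-004 lymphoblastoid cells (2500/well) were exposed to compound for 24 h at 37 C.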

Experiment [17] can be described thus: Cell Viability - LYMP2-011 (AID 969).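 Note: 0% = DMSO only and full inhibition = 92 µM tetraoctylammonium bromide; nearly all actives have a fitted effect of over 60% in size.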 The conditions noted are these: LYMP2-011 lymphoblastoid cells viability; series mostly up to 92.2 µM. Put shortly:
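Cytotoxicity qHTS with ATP content as read-out: lymphoblastoid cells (2500/well) exposed to compound for 24 h at 37 C, then luciferase luminescence measured. Concentration-response data fitted with the standard Hill equation to give AC50.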

Experiment [18] in a line: Cell Viability - LYMP2-025 (AID 976).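 Note: plate controls were DMSO only for no effect and tetraoctylammonium bromide control for full effect.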 The conditions noted are these: LYMP2-025 lymphoblastoid cell viability; series mostly up to 92.2 µM. In outline: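 Cytotoxicity read as loss of intracellular ATP (luciferase luminescence) after 24 h compound treatment at 37 C. Uses LYMP2-025 lymphoblastoid cells in 1536-well format; Hill-equation modelling gives AC50; tetraoctylammonium bromide as positive control.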

The nature of experiment [19]: Cell Viability - LYMP2-002 (AID 977).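 Note: plate controls were DMSO only for no effect and 92 µM tetraoctylammonium bromide for full effect.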 The conditions noted are these: LYMP2-002 lymphoblastoid cell viability, qHTS; series mostly up to 92.2 µM. Put shortly: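 In this qHTS viability screen, 2500 human lymphoblastoid cells per well receive compound for 24 hr at 37 C, and luciferase-based ATP luminescence gives the viability signal. Tetraoctylammonium bromide serves as positive control.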

Experiment [20] is described as follows: Cell Viability - LYMP2-014 (AID 983).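 Note: plate controls were DMSO only for no effect and 92 µM tetraoctylammonium bromide for full effect; nearly all actives have a fitted effect of over 50% in size.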 The conditions noted are these: LYMP2-014 lymphoblastoid cells, viability qHTS; series mostly up to 92.2 µM. Put shortly: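 Intracellular ATP loss, read by luciferase luminescence, measures acute cytotoxicity after 24 h compound exposure of lymphoblastoid LYMP2-014 cells (2500/well, 37 C). Concentration-response data fitted to the Hill equation for AC50.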

Where “and” joins values, the source holds several entries; their conditions need not be identical. Equal values may be shown once. Values without a mark were called inactive. Records with an inconclusive call do not appear. Calls of active or inactive are those of the source. Unless noted, calls come from the whole dose curve; as a rule, active = well fitted curve in the direction sought with a large enough effect; inconclusive = small, poorly fitted or top-dose-only effect, or another doubt; inactive = no such curve, though single readings can be large; an effect the other way counts as inactive or inconclusive.

Sequence of Retinoic acid receptor RXR-alpha (Homo sapiens) (P19793 whole entry, looked up): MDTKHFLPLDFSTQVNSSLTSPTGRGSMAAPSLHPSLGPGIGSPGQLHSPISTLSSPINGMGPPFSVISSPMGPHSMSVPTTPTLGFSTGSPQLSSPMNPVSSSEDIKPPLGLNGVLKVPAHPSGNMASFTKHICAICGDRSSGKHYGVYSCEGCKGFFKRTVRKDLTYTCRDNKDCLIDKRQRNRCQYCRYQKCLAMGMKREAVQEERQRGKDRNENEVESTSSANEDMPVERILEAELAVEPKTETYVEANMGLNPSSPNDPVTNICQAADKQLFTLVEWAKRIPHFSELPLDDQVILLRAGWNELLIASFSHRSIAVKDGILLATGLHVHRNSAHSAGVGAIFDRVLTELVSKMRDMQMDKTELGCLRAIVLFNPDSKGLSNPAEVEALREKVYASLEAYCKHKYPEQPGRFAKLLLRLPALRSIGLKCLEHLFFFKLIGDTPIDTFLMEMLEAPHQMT
Sequence of Vitamin D3 receptor (Homo sapiens) (P11473 whole entry, looked up): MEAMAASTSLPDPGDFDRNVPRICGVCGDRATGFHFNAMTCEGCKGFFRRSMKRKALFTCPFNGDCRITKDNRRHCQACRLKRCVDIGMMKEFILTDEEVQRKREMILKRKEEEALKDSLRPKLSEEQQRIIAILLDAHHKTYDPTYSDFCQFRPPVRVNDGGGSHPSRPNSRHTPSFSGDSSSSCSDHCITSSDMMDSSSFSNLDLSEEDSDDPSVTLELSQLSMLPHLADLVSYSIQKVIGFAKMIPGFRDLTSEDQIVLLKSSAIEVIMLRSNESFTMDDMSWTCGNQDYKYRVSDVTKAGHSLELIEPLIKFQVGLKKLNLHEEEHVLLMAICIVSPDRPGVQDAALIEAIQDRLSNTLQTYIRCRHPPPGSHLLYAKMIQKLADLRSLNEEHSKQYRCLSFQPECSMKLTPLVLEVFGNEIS
Sequence of Voltage-gated inwardly rectifying potassium channel KCNH2 (Homo sapiens) (Q12809 whole entry, looked up): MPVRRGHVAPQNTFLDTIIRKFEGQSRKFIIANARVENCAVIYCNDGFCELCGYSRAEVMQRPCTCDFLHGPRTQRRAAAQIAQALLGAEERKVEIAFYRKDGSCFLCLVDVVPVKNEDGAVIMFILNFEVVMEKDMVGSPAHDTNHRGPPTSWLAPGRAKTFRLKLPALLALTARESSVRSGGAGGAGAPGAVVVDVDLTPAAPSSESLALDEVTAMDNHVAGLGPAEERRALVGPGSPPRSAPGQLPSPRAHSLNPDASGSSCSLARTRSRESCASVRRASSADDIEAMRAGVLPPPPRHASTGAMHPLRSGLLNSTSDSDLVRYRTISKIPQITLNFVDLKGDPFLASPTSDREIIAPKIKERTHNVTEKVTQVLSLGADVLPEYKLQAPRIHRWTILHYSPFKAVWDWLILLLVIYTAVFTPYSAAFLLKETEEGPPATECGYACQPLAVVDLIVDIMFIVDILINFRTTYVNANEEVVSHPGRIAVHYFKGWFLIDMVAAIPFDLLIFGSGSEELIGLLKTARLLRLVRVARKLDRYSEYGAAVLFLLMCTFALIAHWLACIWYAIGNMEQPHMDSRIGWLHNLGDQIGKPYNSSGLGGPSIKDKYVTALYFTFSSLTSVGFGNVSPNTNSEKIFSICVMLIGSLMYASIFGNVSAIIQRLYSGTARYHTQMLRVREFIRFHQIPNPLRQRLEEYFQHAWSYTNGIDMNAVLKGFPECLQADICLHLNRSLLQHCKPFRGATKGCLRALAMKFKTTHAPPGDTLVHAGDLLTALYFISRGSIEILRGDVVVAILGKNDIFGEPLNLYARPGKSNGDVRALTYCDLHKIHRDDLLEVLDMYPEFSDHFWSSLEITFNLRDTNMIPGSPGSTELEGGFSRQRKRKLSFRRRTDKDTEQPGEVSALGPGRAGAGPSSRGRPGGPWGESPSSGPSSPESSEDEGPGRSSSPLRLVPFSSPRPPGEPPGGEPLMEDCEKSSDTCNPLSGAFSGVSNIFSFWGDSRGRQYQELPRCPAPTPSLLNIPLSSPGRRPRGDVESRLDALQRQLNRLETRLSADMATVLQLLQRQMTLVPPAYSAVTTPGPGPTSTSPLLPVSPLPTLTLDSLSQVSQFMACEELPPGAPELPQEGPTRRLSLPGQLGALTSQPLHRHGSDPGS

On to `OC[P+](CO)(CO)CO`, for which the Potency in experiment [1] is more than 92 µM; in [5] it was 25.1 µM (active); in experiment [6], 15.8 µM (active); in experiment [7], 20 µM (active); in experiment [8], 12.6 µM (active); in experiment [9], 12.6 µM (active). The Potency result in experiment [2] and in [12] was “inactive” in each case. The outcome in experiment [3], in [4] and in [10] was inactive. Also, the max response in [11] was -5.42% and -52.4%; in experiment [14], -13.3%. The activation in [13] was 4.85% and 1.14%.
Consider `C=CC(=O)OCC(C)C`, for which the Potency in experiment [1] is more than 92 µM. Moreover, the Potency entry in experiment [2], in experiment [16], in [17], in [5], in [18] and in experiment [19] was “inactive” throughout. Also, the Potency result in experiment [6], in experiment [20], in experiment [7], in experiment [8], in experiment [9] and in [12] was “inactive” throughout. In addition, in [15], the caspase-3 activation is 0.654%. The call in experiment [3], in experiment [4] and in experiment [10] was inactive. The max response in experiment [11] was 5.4%; in experiment [14] it was 2.29%. Moreover, in [13], the activation is -0.853%.
As for `ClC=CCl`, the Potency in [1] was more than 92 µM. For the same compound, the caspase-3 activation in experiment [15] is 1.45%. Besides, the outcome in [4] and in experiment [10] was inactive. Besides, the Potency result in experiment [16], in experiment [5], in [19], in experiment [6], in [20] and in experiment [7] was “inactive” each time. The Potency entry in experiment [8], in experiment [9] and in experiment [12] was “inactive” in each case. For the same compound, the max response in experiment [11] was -1.6%. Also, the activation in experiment [13] is -3.46%.
Take `C=C(C)CCl`: the Potency in experiment [1] is more than 92 µM. Besides, the Potency entry in experiment [2], in experiment [16], in experiment [17], in [5], in experiment [18] and in experiment [6] was “inactive” throughout. The Potency entry in [7], in experiment [8], in experiment [9] and in experiment [12] was “inactive” in each case. Further, the result in experiment [3], in experiment [4] and in experiment [10] was inactive. Moreover, the max response in experiment [11] is 1.96%; in [14] it was -1.82%. The activation in [13] was -3.39%.
With `Oc1c(Cl)c(Cl)cc(Cl)c1Cl`, the Potency in experiment [1] is more than 92 µM. For the same compound, the caspase-3 activation in experiment [15] is 83.2% (active). In addition, in experiment [3], the compound was classed as inactive. Further, the Potency entry in [16], in experiment [17], in experiment [18], in experiment [6], in experiment [20] and in experiment [7] was “inactive” throughout. In addition, the Potency result in experiment [9] and in [12] was “inactive” in each case. For the same compound, the max response in experiment [11] was -10.3%; in experiment [14], 1.93%.
`Cc1ccc2c(c1N)C(=O)c1ccccc1C2=O`: the caspase-3 activation in [15] was -9.07%. The compound was called inactive in [3] and in [4]. The Potency entry in [16], in experiment [17], in experiment [5], in [18], in experiment [19] and in experiment [6] was “inactive” throughout. For the same compound, the Potency result in [20], in experiment [7], in experiment [8] and in [9] was “inactive” in each case. For the same compound, the max response was 9.57% and -23.7% in [11]; -21.2% and -23% in experiment [14]. Also, in [13], the activation was 7.91% and 8.94%.
For `CSSC`, the Potency result in experiment [2], in experiment [16], in experiment [17], in [5], in experiment [18] and in experiment [19] was “inactive” in each case. For the same compound, the Potency result in experiment [6], in [20], in [7], in experiment [8], in experiment [9] and in experiment [12] was “inactive” in each case. In experiment [15], the caspase-3 activation is -0.115%. Further, the compound was classed as inactive in experiment [3], in [4] and in experiment [10]. Also, the results for the max response in experiment [11] and in experiment [14] were 7.08% and -1.5%, respectively. In experiment [13], the activation was -1.71%.

(Values after PubChem BioAssay (NCATS).)
